The term AC50 denotes the midpoint of the concentration-response curve, whichever way the signal moves.

Calls of active or inactive are those of the source. How the source made its calls: active means hit-call score of the fitted dose curve at least 0.9, where 1 is the maximum; inactive means score below 0.9.

Sequence of human TRKA Receptor Tyrosine Kinase, NTRK1 (gene 4914) (P04629 whole entry, looked up): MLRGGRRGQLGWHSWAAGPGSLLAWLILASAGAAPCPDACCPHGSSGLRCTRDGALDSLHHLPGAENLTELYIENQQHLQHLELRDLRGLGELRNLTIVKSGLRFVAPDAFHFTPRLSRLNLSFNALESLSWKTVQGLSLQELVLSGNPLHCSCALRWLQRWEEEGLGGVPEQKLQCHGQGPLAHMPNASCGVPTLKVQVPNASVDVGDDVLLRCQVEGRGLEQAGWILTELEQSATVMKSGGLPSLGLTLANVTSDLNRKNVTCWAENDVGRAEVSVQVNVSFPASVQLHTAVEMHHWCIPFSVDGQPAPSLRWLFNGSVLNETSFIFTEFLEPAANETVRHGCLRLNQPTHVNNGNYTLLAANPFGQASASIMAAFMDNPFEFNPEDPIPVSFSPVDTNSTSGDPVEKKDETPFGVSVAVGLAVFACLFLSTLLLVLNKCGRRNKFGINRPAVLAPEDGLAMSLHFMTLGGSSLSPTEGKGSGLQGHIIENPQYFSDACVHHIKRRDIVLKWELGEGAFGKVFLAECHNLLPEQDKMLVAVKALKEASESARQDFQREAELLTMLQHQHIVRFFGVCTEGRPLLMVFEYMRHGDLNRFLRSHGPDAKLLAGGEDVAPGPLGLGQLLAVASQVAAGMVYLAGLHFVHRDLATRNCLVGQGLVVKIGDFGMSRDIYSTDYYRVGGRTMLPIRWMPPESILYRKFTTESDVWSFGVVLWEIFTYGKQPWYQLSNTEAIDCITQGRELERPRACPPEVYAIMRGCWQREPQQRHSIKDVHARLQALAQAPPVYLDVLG

The target of the test is human TRKA Receptor Tyrosine Kinase, NTRK1 (gene 4914) (UniProt P04629). Put plainly: ERF_FR_ENZ_hNTRK1: Eurofins (ERF) Enzymatic Radiometric [Km ATP] KinaseProfiler LeadHunter Assay for human TRKA Receptor Tyrosine Kinase. Here is the method:
ERF_FR_ENZ_hNTRK1 is a biochemical, single-readout assay that uses extracted gene-proteins in a cell-free assay. Measurements were taken 0.16 hour after chemical dosing in a 96-well plate. See TRKA Human RTK Kinase Enzymatic LANCE Assay [Km ATP], Cerep.ERF_FR_ENZ_hNTRK1 is an assay component calculated from the ERF_FR_ENZ_hNTRK1 assay. It is designed to measure enzyme activity using a type of enzyme reporter as detected by fluorescence intensity with LANCE technology.Data from the assay component ERF_FR_ENZ_hNTRK1 was analyzed at the assay endpoint, ERF_FR_ENZ_hNTRK1, in the positive analysis fitting direction relative to DMSO as the negative control and baseline of activity. Using a type of enzyme reporter, loss-of-signal activity can be used to understand changes in enzymatic activity as they relate to gene NTRK1. To generalize the intended target to other relatable targets, this assay endpoint is annotated to the kinase intended target family, where the subfamily is receptor tyrosine kinase.
TrkA (h) is incubated with 8 mM MOPS pH 7.0, 0.2 mM EDTA, 250 uM […], 10 mM MgAcetate and [g- 33P]-ATP (specific activity and concentration as required). The reaction is initiated by the addition of the Mg/ATP mix. After incubation for 40 minutes at room temperature, the reaction is stopped by the addition of phosphoric acid to a concentration of 0.5%. An aliquot of the reaction is then spotted onto a filter and washed four times for 4 minutes in 0.425% phosphoric acid and once in methanol prior to drying and scintillation counting.Compound should be supplied in 100% DMSO.We require a stock solution at a concentration of at least 50x higher than the Final Assay Concentration of your cpd. A 10mM stock is also acceptable.When ordering fewer than 60 kinase assays, we need 120uL of 50x concentrated stock. For more than 60 assays, we need 420 uL of 50xcc stock. Please apply the conversion if you provide 10mM stock solution or compounds in powder form (pre-weighed is required) From 50 cpds supplied as solids, the TAT will be extended.
Regarding `O=C(/C=C/c1ccc(O)cc1)CC(=O)/C=C/c1ccc(O)cc1`, the result was inactive.
On the same count and under the same terms, the value for `COc1cc(CCC(=O)CC(=O)CCc2ccc(O)c(OC)c2)ccc1O` was “inactive”.
Regarding `COc1cc(/C=C/C(=O)CC(=O)/C=C/c2ccc(O)c(OC)c2)ccc1O`, the half-maximal activity concentration (AC50) is 3.85 µM (active).
